Drawing on PubChem BioAssay (NCATS), this text covers Potency and ratio activity, negative = inhibition for 31 compounds.

Inconclusive results are not listed. Values without a mark were called inactive. Calls of active or inactive are those of the source. Unless noted, calls follow the shape of the dose curve; as a rule, active = well fitted curve in the direction sought with a large enough effect; inconclusive = small, poorly fitted or top-dose-only effect, or another doubt; inactive = no such curve, though single readings can be large; an effect the other way counts as inactive or inconclusive.

Test [1] deals with Luciferin 4-monooxygenase (Photinus pyralis) (UniProt P08659). Briefly: Biochemical firefly luciferase enzyme assay for NPC (AID 624030). Also: nearly all actives have a fitted effect of over 70% in size. The gist of the method:
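Counter-screen for direct inhibition of the luciferase enzyme by approved-drug library compounds, run at 10 nM enzyme in 50 mM Tris acetate (final). Luminescence was read within 5 min of enzyme-buffer addition and normalized to PTC124 versus DMSO (0%).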

Test [2] in a line: S16 Schwann cell PMP22 intronic element firefly luciferase assay (AID 624032). Also: nearly all actives have a fitted effect of over 30% in size. The gist of the method: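 Rat S16 Schwann cells stably carrying a PMP22 intronic element-driven Fluc reporter were seeded overnight, then exposed to compounds for 24 h at 37 °C. Luminescence was normalized to PTC124 (positive control) and DMSO (0% activity).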
The nature of test [3]: S16 Schwann cell PMP22 intronic element beta-lactamase assay (AID 624044; calls by dose curve; also: nearly all actives have a fitted effect of over 15% in size;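 as to ratio activity, negative = inhibition: 0% = DMSO and -100% = potassium clavulanate positive control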). The note with it: S16 rat Schwann cells, PMP22 element beta-lactamase FRET, 24 h; ratio activity, negative = inhibition: at 38.3 µM (top of the series) unless noted. The procedure, abridged: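 Beta-lactamase reporter under a PMP22 intronic regulatory element in stable S16 rat Schwann cells; 24 h compound exposure. 460 nm blue signal normalized between DMSO (0%) and potassium clavulanate, with 535 nm FRET tracking viability; curves classed by r2 and response.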

Test [4] is described as follows: S16 Schwann cell viability assay (CellTiter-Glo assay) (AID 624031). Also: nearly all actives have a fitted effect of over 70% in size. The procedure, abridged:
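Rat S16 Schwann cells without reporter constructs received compound or DMSO for 24 h at 37 °C under 5% CO2. Cellular ATP was then quantified by CellTiter-Glo luminescence, with vehicle wells defined as 0% activity and cell-free wells as reference.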
In general terms: In ATP-based viability assays light output follows the ATP content of the culture.
Potency is read from the fitted curve at half-maximal effect.

Sequence of Luciferin 4-monooxygenase (Photinus pyralis) (P08659 whole entry, looked up): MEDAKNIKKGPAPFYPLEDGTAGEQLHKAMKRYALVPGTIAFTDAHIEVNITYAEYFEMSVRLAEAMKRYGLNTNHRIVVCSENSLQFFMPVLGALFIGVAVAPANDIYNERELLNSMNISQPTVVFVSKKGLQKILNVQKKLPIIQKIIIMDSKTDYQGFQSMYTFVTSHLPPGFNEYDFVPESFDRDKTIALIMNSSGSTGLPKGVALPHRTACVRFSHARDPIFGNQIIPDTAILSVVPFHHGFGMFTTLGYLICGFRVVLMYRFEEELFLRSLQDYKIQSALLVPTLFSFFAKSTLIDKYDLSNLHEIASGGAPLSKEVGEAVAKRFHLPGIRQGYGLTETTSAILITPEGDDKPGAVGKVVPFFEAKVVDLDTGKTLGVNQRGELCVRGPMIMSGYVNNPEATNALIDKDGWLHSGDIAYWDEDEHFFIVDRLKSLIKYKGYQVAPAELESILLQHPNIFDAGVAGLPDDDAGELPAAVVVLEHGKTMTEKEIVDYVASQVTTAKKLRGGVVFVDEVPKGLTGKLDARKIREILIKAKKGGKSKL

`CN(C)CCC=C1c2ccccc2C(C)(C)c2ccccc21`: the Potency entry in test [1] and in test [2] was “inactive” in each case. Besides, the ratio activity, negative = inhibition in test [3] was -0.444%.

Consider `O=[N+]([O-])c1c(Cl)cccc1-c1c[nH]cc1Cl`, for which the Potency entry in test [4] and in test [2] was “inactive” throughout. For the same compound, in test [3], the ratio activity, negative = inhibition is -0.605%.

With `C=CCCCCCCCCC(=O)OC`, the Potency result in test [1], in test [4] and in test [2] was “inactive” throughout. Further, the ratio activity, negative = inhibition in test [3] was -14.3%.

Regarding `CCCCCCCCCCCCCCCCOCCOCCOCCOCCOCCOCCOCCOCCOCCOCCOCCOCCOCCOCCOCCOCCOCCOCCOCCOCCO`, in test [1], the Potency entry is “inactive”. Besides, the figures for the Potency in test [4], in test [2] and in test [3] were 28.7 µM (active), 22.8 µM (active) and 19.9 µM (active), respectively.

Turning to `C=C(C)C1CC=C(C)CC1` (stereo not given), the Potency result in test [4] and in test [2] was “inactive” in each case. For the same compound, the ratio activity, negative = inhibition in test [3] was -0.885%.

As to `NCCN`, the Potency result in test [1], in test [4] and in test [2] was “inactive” in each case. The ratio activity, negative = inhibition in test [3] was -0.354%.

Regarding `S=C1SCN(Cc2ccccc2)CN1Cc1ccccc1`, the Potency result in test [1] is “inactive”. In addition, the Potency in test [2] is 14.4 µM (active). In addition, the ratio activity, negative = inhibition in test [3] was -11.2%.

Turning to `CC(CN(C)C)CN1c2ccccc2Sc2ccc(C(F)(F)F)cc21` (stereo not given), in test [1], the Potency result is “inactive”. Also, the ratio activity, negative = inhibition in test [3] was -9.58%.

With `NC(=S)N=Nc1ccc(NN=C(N)N)cc1`, the Potency was 11.4 µM (active) in test [1] and 10.2 µM (active) in test [4]. Further, the Potency entry in test [2] is “inactive”. The ratio activity, negative = inhibition in test [3] is -3.68%.

For the compound `Oc1cc(O)cc(O)c1`, the Potency entry in test [1], in test [4] and in test [2] was “inactive” throughout. Further, the ratio activity, negative = inhibition in test [3] is 10.4%.

On to `CCN(CC)CCC(=O)N1c2ccccc2Sc2ccc(C(F)(F)F)cc21`, for which the Potency entry in test [1] and in test [4] was “inactive” throughout. In test [2], the Potency is 14.4 µM (active). Besides, the ratio activity, negative = inhibition in test [3] is -1.58%.

In the case of `CS(=O)(=O)c1ccc([C@@H](O)[C@@H](COC(=O)CN)NC(=O)C(Cl)Cl)cc1`, the Potency result in test [1], in test [4] and in test [2] was “inactive” in each case. Also, the ratio activity, negative = inhibition in test [3] was 3.99%.

As for `C[C@]12CCC(=O)C[C@@H]1CC[C@@H]1[C@@H]2CC[C@]2(C)C=CC[C@@H]12`, the Potency entry in test [1], in test [4] and in test [2] was “inactive” in each case. Also, the ratio activity, negative = inhibition in test [3] was 4.94%.

With `O=P(O)(O)OP(=O)(O)OP(=O)(O)O`, the Potency result in test [1], in test [4] and in test [2] was “inactive” each time. In addition, the ratio activity, negative = inhibition in test [3] was -5.37%.

`Cc1ccccn1`: the Potency entry in test [1], in test [4] and in test [2] was “inactive” in each case. The ratio activity, negative = inhibition in test [3] is -0.827%.

On to `CN1C(C(=O)Nc2ccccn2)C(=O)c2sc(Cl)cc2S1(=O)=O` (stereo not given), for which the Potency result in test [4] is “inactive”. Besides, in test [3], the ratio activity, negative = inhibition was 6.16%.

Take `CC/C=C\C/C=C\C/C=C\CCCCCCCC(=O)O`: the Potency entry in test [1], in test [4] and in test [2] was “inactive” in each case. Moreover, the ratio activity, negative = inhibition in test [3] was 3.48%.

As to `CCOC(=O)C1=C(COCCN)NC(C)=C(C(=O)OC)C1c1ccccc1Cl` (stereo not given), the Potency result in test [1] and in test [2] was “inactive” in each case. In addition, the ratio activity, negative = inhibition in test [3] is -3.48%.

`Cc1ncc(C[n+]2csc(CCOP(=O)(O)OP(=O)(O)O)c2C)c(N)n1`: the Potency result in test [1], in test [4] and in test [2] was “inactive” each time. The ratio activity, negative = inhibition in test [3] is -0.395%.

As to `CCSc1ccc2c(c1)N(CCCN1CCN(C)CC1)c1ccccc1S2`, the Potency entry in test [1], in test [4] and in test [2] was “inactive” in each case. For the same compound, the ratio activity, negative = inhibition in test [3] is 0.419% [at 17.1 µM].

Regarding `C=CCN1CCCC1CNC(=O)c1cc(S(N)(=O)=O)cc(OC)c1OC` (stereo not given), the Potency entry in test [1], in test [4] and in test [2] was “inactive” in each case. In test [3], the ratio activity, negative = inhibition is 1.62%.

Consider `Cc1c(Cl)cccc1Nc1ncccc1C(=O)O`, for which the Potency result in test [4] and in test [2] was “inactive” in each case. In addition, the ratio activity, negative = inhibition in test [3] was -7.17%.

Regarding `O=C1c2ccccc2C(=O)c2c1ccc(O)c2O`, the Potency entry in test [2] was “inactive”. Besides, the ratio activity, negative = inhibition in test [3] was 0.767%.

As to `CN(C)CCOc1ccc(/C(=C(/CCCl)c2ccccc2)c2ccccc2)cc1`, in test [1], the Potency result is “inactive”. Besides, in test [3], the ratio activity, negative = inhibition is -1.5%.

As for `CC12CCC(C1)C(C)(C)C2=O` (stereo not given), the Potency result in test [1], in test [4] and in test [2] was “inactive” in each case. Also, the ratio activity, negative = inhibition in test [3] is 1.35%.

`O=C(OC1C[C@@H]2CC3C[C@H](C1)N2CC3=O)c1c[nH]c2ccccc12` (stereo not given in full): the Potency entry in test [1], in test [4] and in test [2] was “inactive” in each case. Besides, in test [3], the ratio activity, negative = inhibition is -0.0634%.

Turning to `COc1ccc(C(=O)c2ccc(C)cc2)c(O)c1`, the Potency in test [1] was 14.4 µM (active). The Potency entry in test [4] and in test [2] was “inactive” throughout. Also, the ratio activity, negative = inhibition in test [3] is 6.33%.

As to `C=Cc1ccc(S(=O)(=O)O)cc1`, the Potency entry in test [1], in test [4] and in test [2] was “inactive” each time. Further, in test [3], the ratio activity, negative = inhibition is -7.16%.

On to `CC(C)(CO)[C@@H](O)C(=O)NCCC(=O)NCCSSCCNC(=O)CCNC(=O)[C@H](O)C(C)(C)CO`, for which the Potency entry in test [1], in test [4] and in test [2] was “inactive” throughout. Besides, in test [3], the ratio activity, negative = inhibition was 2.37%.

`Cc1cc2nc3c(=O)[nH]c(=O)nc-3n(C[C@H](O)[C@H](O)[C@H](O)COP(=O)(O)OP(=O)(O)OC[C@H]3O[C@@H](n4cnc5c(N)ncnc54)[C@H](O)[C@@H]3O)c2cc1C`: the Potency result in test [1], in test [4] and in test [2] was “inactive” in each case. The ratio activity, negative = inhibition in test [3] was -42.7%.

Regarding `O=C(CCCN1CCN2CCCC2C1)c1ccc(F)cc1` (stereo not given), the Potency result in test [1], in test [4] and in test [2] was “inactive” throughout. In addition, the ratio activity, negative = inhibition in test [3] is -6.15%.
